# PubChem BioAssay (NCI)
# Several values for one entry are separate records, joined by “and”; a condition that tells them apart may be missing. Equal entries are not always repeated. The panel holds about 83,000 compounds, 20% with a hit somewhere; the sample as a whole holds those more often.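 Treatment: one concentration, 48 hours, 96-well format. Scoring: percent growth, with anything below 10 considered active.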 Unmarked numbers belong to inactive results. Activity calls are given as the source filed them.
# System: MDA-MB-468 breast
# Assay: NCI-60 one-dose screen, 48 h (100 = growth as untreated, 0 = no growth, -100 = all killed)
# Conditions: 10 µM unless noted
row,SMILES,growth
1,CS(=O)(=O)Nc1cc(-c2ccc3ncnc(Nc4cccc(Cl)c4F)c3c2)cnc1Cl,-18.4% (active)
2,CCN(CC)CCOc1ccc2ccc(=O)oc2c1,86%
3,NS(=O)(=O)c1ccc(-n2nc(-c3ccc(Cl)cc3)ccc2=O)cc1,56.9%
4,CCNc1ncnc2n[nH]nc12,97.2%
5,O=c1cc(-c2ccccc2)nc(SCc2nc3cc(Cl)c(Cl)cc3[nH]2)[nH]1,116%
6,CN(C)CCN(C)CC(C)(C)C(=O)/C=C/c1ccc(Cl)c(Cl)c1,-83.6% [100 µM] (active)
7,CC1(C)CC2=C3C=C[C@@H]4[C@@]5(C)CC[C@H](O)C(C)(C)[C@@H]5CC[C@@]4(C)[C@]3(C)CC[C@@]2(C(=O)O)CC1=O,81.4%
8,Cc1ccc(/C=C(\C#N)c2cc3ccccc3n2C)cc1,23.6%
9,COc1cc2nccc(Oc3ccc(NC(=O)Nc4cc(C)on4)c(Cl)c3)c2cc1OC,15%
10,N#Cc1c2c([nH]c(=O)c1C(N)=O)CCCCC2,109%
11,O=S(=O)(O)c1ccc(O)c2ccccc12,104%
12,N=C1C=C(N)C(=O)c2ccccc21,-85.6% (active)
13,Cc1cc(-c2ccccc2)on1,109%
14,S=P(N1CC1)(N1CC1)N1CC1,106% and 67.8%
15,C=C1C(=O)O[C@H]2[C@H]1CC/C(COC(=O)NCc1cn(C)c3ccccc13)=C\CC[C@@]1(C)O[C@@H]21,-38.4% (active)
16,CC(Nc1c(C#N)cnc2ccc(-c3cncc(O)c3)cc12)c1ccccc1 (stereo not given),-37% (active)
17,COc1ccc(C2CC(c3ccc(Nc4nc(NCCO)nc(Nc5ccc(Cl)cc5)n4)cc3)=Nc3c(N)nc(N)nc3N2)cc1 (stereo not given),-23% (active)
18,N#CCCCCCn1c2ccccc2c2c3c(c4c5ccccc5n(CCCCCC#N)c4c21)C(=O)N(O)C3=O,87.8%
19,Cc1ccc(C(=O)N2C/C(=C/c3ccccc3)C(=O)/C(=C/c3ccccc3)C2)cc1,18.1%
20,COc1c(C)c2c(c(O)c1C/C=C(\C)CCC(=O)OCCN1CCOCC1)C(=O)OC2,32.6%

row,SMILES,growth
1,NC(=O)CC1(O)C=C(Br)C(=O)C(Br)=C1,-9.32% (active)
2,CCc1ccc(CCC(=O)Nc2ncc(Cc3ccccc3)s2)o1,28.1%
3,COC(=O)c1[nH]nc(OC)c1C1(C(C#N)c2nc3ccccc3s2)CCCc2ccccc21 (stereo not given),98.2%
4,CCC1(C)OC(=O)NC1=O (stereo not given),107%
5,Clc1nnc2c3ccccc3ccn12,101%
6,O=c1c2cccc3c(Nc4ccc(Br)cn4)ccc(c32)c2nc3ccccc3n12,-64.7% (active)
7,OC1COC(OCc2ccccc2)C(O)C1O (stereo not given),94.8%
8,Cc1cc(C)c([I+]c2c(C)cc(C)cc2C)c(C)c1,-41.9% (active)
9,Cc1sc2nc3[nH]/c(=C\c4ccc(Cl)cc4)c(=O)n3c(=O)c2c1C,101%
10,O=[N+]([O-])c1cnc(Sc2ccncn2)c([N+](=O)[O-])c1,-44.4% (active)
11,O=C(NNc1nc2cc(F)c(F)cc2n2cccc12)c1ncccn1,3.66% (active)
12,O=C(Cn1nnc2ccccc21)Nc1ccc(-c2nc3ccccc3s2)cc1,-23.8% (active)
13,N#CC1=C(N)Oc2c(sc3c(Br)cccc23)C1c1ccccn1 (stereo not given),25.6%
14,Cc1cc(C)c(OC(=O)CSc2nc3ccccc3c(=O)n2CCc2ccccc2)cc1C,101%
15,COc1cc(/C=N/NC(=O)c2ccc(C)nc2)cc(OC)c1OC,98.5%
16,COC1=CC(c2ccc[nH]2)=N/C1=C\c1[nH]c(C)c(C)c1CCC(=O)OCc1ccccc1,15.6%
17,CC(C)=NNc1ncnc2c1ncn2C1OC(CO)C(O)C1O (stereo not given),12.5%
18,Cn1cc(-c2csc(-c3cn(CCCN4CCCCC4)c4ccc(Br)cc34)n2)c2cccnc21,15.2%
19,OC1CC2c3ccccc3C1c1ccccc12 (stereo not given),111%
20,COC(=O)[C@]12CC[C@@H](C)[C@H](C)[C@@H]1C1=CC[C@@H]3[C@@]4(C)C(C=O)=C[C@@](C)(COC(=O)c5ccco5)C4=CC[C@@]3(C)[C@]1(C)CC2,5.01% (active)
